From the supplement of paper PMC7695840
Where a name gives a salt, the structure may show the parent alone.

Columns and labels:
[1] = tested on: Staphylococcus aureus MW2 delta-mecA (mecA-); test: normalized GFP fluorescence (growth of mecA- strain) (fraction of control range); higher = more growth of mecA- strain; settings: compound concentration: 150 uM; cefoxitin: subinhibitory; fluorescent label: GFP
How it was run: (§1)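 Compound at 150 μM (1.5% DMSO) in 1536-well plates received 5 µL/well of pre-induced S. aureus MW2 cells mixed 1:1, gene-carrying with DsRed and gene-deleted with GFP, in LB with a daily-set subinhibitory antibiotic dose, single replicate. After 20 h unshaken at 37 °C, 90% humidity, DsRed (540/590) and GFP (485/520) were measured and scaled per plate between single-strain control medians. Plates with high untreated ratios and rows with DsRed/GFP >10 were excluded.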

[2] = tested on: Staphylococcus aureus MW2 (mecA+); test: normalized DsRed fluorescence (growth of mecA+ strain) (fraction of control range); higher = more growth of mecA+ strain; settings: compound concentration: 150 uM; cefoxitin: subinhibitory; fluorescent label: DsRed
How it was run: as §1

For COC(=O)Nc1nc2cc(C(=O)c3ccccc3)ccc2[nH]1, the “normalized GFP fluorescence” value [1] was 0.145 and the “normalized DsRed fluorescence” value [2] was 1.25.

CC1(C)S[C@@H]2[C@H](NC(=O)Cc3ccccc3)C(=O)N2[C@H]1C(=O)O was tested, and the “normalized GFP fluorescence” value [1] was 0.0214 and the “normalized DsRed fluorescence” value [2] was 0.0849.

For CC(C)NCC(O)c1ccc(O)c(O)c1 (stereo not drawn) [Isoprenaline hydrochloride], the “normalized GFP fluorescence” value [1] was 0.458 and the “normalized DsRed fluorescence” value [2] was 0.758.

With COc1cc2c3cc1Oc1cc(ccc1O)C[C@@H]1c4c(cc(OC)c(O)c4Oc4ccc(cc4)C[C@@H]3N(C)CC2)CC[N+]1(C)C the “normalized GFP fluorescence” value [1] was 0.357 and the “normalized DsRed fluorescence” value [2] was 0.607.

In the case of CCC1(C)CC(=O)NC1=O (stereo not drawn), the “normalized GFP fluorescence” value [1] was 0.678 and the “normalized DsRed fluorescence” value [2] was 0.691.

CCCCN1CCCCC1C(=O)Nc1c(C)cccc1C (stereo not drawn) was tested, and the “normalized GFP fluorescence” value [1] was 0.62 and the “normalized DsRed fluorescence” value [2] was 0.887.

CN1CCC(=C2c3ccccc3CCc3sccc32)CC1 [Pizotifen malate] was tested, and the “normalized GFP fluorescence” value [1] was 0.00361 and the “normalized DsRed fluorescence” value [2] was 1.4.

In the case of CNC(=C[N+](=O)[O-])NCCSCc1csc(CN(C)C)n1, the “normalized GFP fluorescence” value [1] was 0.575 and the “normalized DsRed fluorescence” value [2] was 0.785.

With Cc1ccc(C(=O)c2ccc(CC(=O)O)n2C)cc1 the “normalized GFP fluorescence” value [1] was 0.421 and the “normalized DsRed fluorescence” value [2] was 0.279.

In the case of Nc1nc(N)c2nc(-c3ccccc3)c(N)nc2n1, the “normalized GFP fluorescence” value [1] was 0.0839 and the “normalized DsRed fluorescence” value [2] was 1.75.

In the case of C[C@@H]1C[C@H]2[C@@H]3CCC4=CC(=O)C=C[C@]4(C)[C@@]3(F)[C@@H](O)C[C@]2(C)[C@@]1(O)C(=O)CO, the “normalized GFP fluorescence” value [1] was 0.309 and the “normalized DsRed fluorescence” value [2] was 0.687.

CCOC(=O)OC(C)OC(=O)[C@@H]1N2C(=O)[C@@H](NC(=O)[C@H](N)c3ccccc3)[C@H]2SC1(C)C (stereo partly drawn) was tested, and the “normalized GFP fluorescence” value [1] was 0.00819 and the “normalized DsRed fluorescence” value [2] was 0.591.

CC(=O)Oc1ccc(C(c2ccc(OC(C)=O)cc2)c2ccccn2)cc1 was tested, and the “normalized GFP fluorescence” value [1] was 0.399 and the “normalized DsRed fluorescence” value [2] was 0.669.

In the case of CN(C)CC(c1ccc(O)cc1)C1(O)CCCCC1 (stereo not drawn), the “normalized GFP fluorescence” value [1] was 0.107 and the “normalized DsRed fluorescence” value [2] was 1.1.
